The record followed here is PubChem BioAssay (NCATS).

A number with no mark means an inactive call. Inconclusive results are not listed. Active and inactive are the calls of the source. Unless noted, calls follow the shape of the dose curve; as a rule, active = well fitted curve in the direction sought with a large enough effect; inconclusive = small, poorly fitted or top-dose-only effect, or another doubt; inactive = no such curve, though single readings can be large; an effect the other way counts as inactive or inconclusive.

Experiment [1] has as its target Lysosomal acid glucosylceramidase (Homo sapiens) (UniProt P04062). Kind of experiment: Glucocerebrosidase-p2 (AID 348; in the data active = potency below about 10 µM; also: potency is read from the fitted curve at half-maximal effect). The following applies: purified GBA, blue fluorogenic substrate, 40 min. In short, it runs like this: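 Normal human glucocerebrosidase (0.2 nM) with blue fluorogenic substrate (80 uM final) in citrate/phosphate pH 5.9 with 10mM sodium taurocholate, 0.01% tween-20; 40 min RT, NaOH/glycine stop; fluorescence Ex 365/Em 440; AC50 from a titration from 0.6 nM upwards.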

The nature of experiment [2]: AP1 Signaling Pathway (AID 357; active = well fitted curve in either direction with a large enough effect, not every such curve was filed as active;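 also: ME-180 reporter cells stimulated with EGF at its EC50 level; % is scaled to controls: 0 for no effect and ±100 for the full control effect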). The following applies: ME-180 AP-1-bla reporter, EGF-induced, beta-lactamase ratio, 5 h; at 7.69 µM (top of the series) unless noted. A digest of the protocol: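 Beta-lactamase reporter under AP-1 response element, ME-180 background. Stimulus: EC50 EGF. Compound exposure 5 h, 37 °C. Detection: CCF4, 2.5 h RT, 460/530 nm. Values: AC50 from titration.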

Experiment [3] concerns the target Cytochrome P450 1A2 (Homo sapiens) (UniProt P05177). Kind of experiment: p450-cyp1a2 (AID 410; calls by dose curve; also: potency is read from the fitted curve at half-maximal effect). The following applies: recombinant CYP1A2, luciferin-ME demethylation, luminescence; series mostly up to 57 µM. In short, it runs like this:
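20nM CYP1A2, 100uM Luciferin-ME (=Km), 100mM KPO4; cpd 10 min RT; +NADPH regen, 60 min RT; stop/detect 20 min; luminescence. Normalized to furafylline 57 uM = full inhibition.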

A short description of experiment [4]: NFAT Signaling Pathway (AID 444; active = well fitted curve in either direction with a large enough effect, not every such curve was filed as active;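 also: carbachol stimulus at about its EC50 of 1 µM final; % is scaled to controls: 0 for no effect and ±100 for the full control effect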). The following applies: Jurkat NFAT-bla M1, carbachol, beta-lactamase ratio, 5 h; at 7.69 µM (top of the series) unless noted. In short, it runs like this:
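Jurkat cells carrying an NFAT-driven β-lactamase reporter and co-transfected muscarinic M1 receptor were treated with compound plus carbachol (1 uM final, an EC50 level) for 5 h at 37 °C. CCF4 loading followed for 1 h at RT; 460/530 nm ratio gave %activity.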

The nature of experiment [5]: Stat Signaling Pathway (AID 446; active = well fitted curve in either direction with a large enough effect, not every such curve was filed as active;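 also: ME-180 cervical cancer cells given 40 pM IL-6 alongside compound; SIE-controlled beta-lactamase reporter measured as 460/530 nm FRET emission ratio; % is scaled to controls: 0 for no effect and ±100 for the full control effect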). Particulars: ME-180 (cervical carcinoma) SIE beta-lactamase reporter, IL-6 stimulated, 5 h; at 7.69 µM (top of the series) unless noted. A digest of the protocol: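 Normalization used AC90 stimulation (300 pM IL-6) and AC90 inhibition (125 nM pan-JAK inhibitor at 40 pM IL-6). The underlying signal is SIE-driven beta-lactamase in ME-180 cells after 5 h IL-6 exposure with compound.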

Experiment [6] concerns the target Glucocorticoid receptor (Homo sapiens) (UniProt P04150). Kind of experiment: GR-GFP Redistribution (AID 450;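 active = compounds whose dose series gives a full or clear partial fitted curve of increased nuclear translocation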; also: potency is read from the fitted curve at half-maximal effect). Particulars: U2OS GR-GFP nuclear translocation, laser cytometry, 2 h.
Experiment [7] shares this target. Kind of experiment: GR-EFC Redistribution (AID 451; calls by dose curve; also: potency is read from the fitted curve at half-maximal effect). Particulars: CHO-K1 GR-EFC translocation, beta-gal luminescence, 2 h. A digest of the protocol:
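CHO-K1 cells stably expressing nuclear-localized β-gal enzyme acceptor and GR fused C-terminally to the enzyme donor fragment; ligand-driven nuclear translocation restores β-gal by complementation. Compounds titrated up to 46 uM final, 2 h at 37 °C; luminescence read.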

In experiment [8] the target is Mitogen-activated protein kinase 10 (Mus musculus) (UniProt Q61831). Kind of experiment: JNK3 AlphaScreen Assay (AID 530; active = well fitted curve in either direction with a large enough effect, not every such curve was filed as active;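 also: kinase came from lysate of stimulated human HepG2 cells; signal reports phosphorylation of biotinylated GST-cJun 1-79 at Ser73 with 10 µM ATP; % is scaled to controls: 0 for no effect and ±100 for the full control effect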). The following applies: JNK3 lysate, c-Jun phosphorylation; series mostly up to 57.1 µM. In short, it runs like this:
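Biotinylated GST-cJun(1-79) served as substrate for JNK3 in HepG2 lysates stimulated with IL-1beta and TNF-alpha. ATP was 10 uM final, pH 7.6. Ser73 phosphorylation was quantified by AlphaScreen (680 nm excitation).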
In general terms: In Alpha technology, singlet oxygen from a donor bead excites a nearby acceptor bead.

Experiment [9] concerns the target 3',5'-cyclic-AMP phosphodiesterase 4B (Homo sapiens) (UniProt Q07343). Kind of experiment: qHTS Assay for Inhibitors of PDE-IV (AID 607; active = well fitted activation curve with a large enough effect in the main read-out, with a control signal flat, not every such curve was filed as active; also: % of control where 0% means no effect). Particulars: HEK293 ACTOne CNG channel cells, membrane potential fluorescence; series mostly up to 22.9 µM. A digest of the protocol:
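HEK293 ACTOne cells with CNG channel (1000/well), endogenous PDE4; membrane potential dye, compounds up to 22.9 uM final. Fluorescence Ex 535/Em 590; RO 20-1724 (100 uM final) as reference.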

For experiment [10], the target named is Cytochrome P450 3A4 (Homo sapiens) (UniProt P08684). Kind of experiment: qHTS Assay for Inhibitors and Substrates of Cytochrome P450 3A4 (AID 884). Also: potency is read from the fitted curve at half-maximal effect; nearly all actives have a fitted effect of over 50% in size. The following applies: recombinant CYP3A4, Luciferin-PPXE luminescence; series mostly up to 57.1 µM. In short, it runs like this: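 Luminescent readout of luciferin produced by CYP3A4 (20 nM) dealkylation of Luciferin-PPXE, 25 uM (its KM). NADPH-driven reaction ran 60 min at RT after 10 min compound preincubation; data scaled to 57 uM ketoconazole as 100% inhibition.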

Experiment [11] shares this target. Kind of experiment: qHTS Assay for Activators of Cytochrome P450 3A4 (AID 885). Also: nearly all actives have a fitted effect of over 65% in size. The following applies: recombinant CYP3A4, Luciferin-PPXE luminescence, 60 min; series mostly up to 57.1 µM. In short, it runs like this: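 Human CYP3A4 dealkylates Luciferin-PPXE to luciferin, which luciferase detection converts to light. Substrate was at its KM (25uM), buffer 200mM KPO4, reaction 60 min at RT.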

In experiment [12] the target is Dual specificity protein kinase CLK4 (Homo sapiens) (UniProt Q9HAZ1). Kind of experiment: qHTS Assay for Inhibitors of CDC-like Kinase 4 (Kinase-Glo Assay) (AID 1770). Also: nearly all actives have a fitted effect of over 65% in size. Also: potency is read from the fitted curve at half-maximal effect. Particulars: recombinant Clk4, Kinase-Glo ATP depletion luminescence; series mostly up to 66.7 µM. A digest of the protocol: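 Luminescent ATP-depletion read-out (Kinase-Glo) after 4.5 h room-temperature reaction of Clk4 (25 nM final) with RS peptide (100 uM) and ATP (1 uM), pH 7.5 Tris buffer with MgCl2 and DTT.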

Experiment [13] shares this target. Kind of experiment: qHTS Assay for Inhibitors of CDC-like Kinase 4 (ADP-Glo Assay) (AID 1771). Also: nearly all actives have a fitted effect of over 70% in size. Also: potency is read from the fitted curve at half-maximal effect. Particulars: recombinant CLK4, ADP-Glo luminescence; series mostly up to 80 µM. In short, it runs like this: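 25 nM Clk4, 100 uM RS peptide, 1 uM ATP (final); 2 mM MgCl2, 0.5 mM EGTA, 2.5 mM DTT, 0.01% Triton X-100; 1 hr RT. ADP-Glo readout: ATP depletion 45 min, conversion/luciferase 30 min, luminescence.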
Background: qHTS replaces the single test concentration by a dilution series.

Experiment [14] has the same target. Kind of experiment: qHTS Assay for Inhibitors of CDC-like Kinase 4 (ADP-FP Assay) (AID 1795). Also: nearly all actives have a fitted effect of over 60% in size. Also: potency is read from the fitted curve at half-maximal effect. The following applies: Transcreener ADP fluorescence polarization; series mostly up to 50 µM. In short, it runs like this: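 Kinase activity was measured as ADP production using Transcreener orange tracer (4 nM) and ADP antibody (1 ug/mL) fluorescence polarization, with ADP calculated from a calibration curve. The 1 h reaction contained 6.25 nM Clk4, 1 uM ATP and 100 uM RS peptide at pH 7.5 with Mg2+.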

For experiment [15], the target named is Ubiquitin carboxyl-terminal hydrolase 1 (Homo sapiens) (UniProt O94782). Kind of experiment: Inhibitors of USP1/UAF1: Pilot qHTS (AID 504865).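 Also: rhodamine fluorescence freed from ubiquitin-rhodamine substrate followed over time; top concentration of the series differs between compounds; % is scaled to controls: 0 for no effect and ±100 for the full control effect; nearly all actives have a fitted effect of over 35% in size.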 The following applies: purified USP1/UAF1, Ub-rhodamine cleavage fluorescence; series mostly up to 54.9 µM. A digest of the protocol:
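Deubiquitinase activity followed as kinetic rhodamine fluorescence release from 150 nM Ub-Rho. 1 nM USP1/UAF1 with compound, after 15 min room-temperature preincubation, in HEPES pH 7.8 buffer containing TCEP, EDTA, BSA and Tween-20.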

Experiment [16] is described as follows: Primary qHTS for small molecule stabilizers of the endoplasmic reticulum resident proteome: Secreted ER Calcium Modulated Protein (SERCaMP) assay (AID 1508630). Also: % is scaled to controls: 0 for no effect and ±100 for the full control effect. The following applies: SH-SY5Y GLuc-SERCaMP (Gaussia luciferase released on ER calcium loss) secretion, thapsigargin, luminescence; series mostly up to 38.4 µM. In short, it runs like this:
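The SH-SY5Y reporter protocol was run at 3 concentrations up to 38.3 uM (primary) or 11 concentrations (follow-up): 16 h compound, 100 nM thapsigargin for 4 h, then extracellular luciferase luminescence.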

Experiment [17] addresses Cytochrome P450 2C19 (Homo sapiens) (UniProt P33261). Kind of experiment: qHTS Assay for Inhibitors and Substrates of Cytochrome P450 2C19 (AID 899). Also: potency is read from the fitted curve at half-maximal effect; nearly all actives have a fitted effect of over 60% in size. Particulars: recombinant CYP2C19, luciferin-H EGE luminescence; series mostly up to 57.1 µM. A digest of the protocol: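 In 50mM KPO4, the reaction held 5nM enzyme and KM-level (10uM) Luciferin-H EGE; it ran 60 min at 37C after NADPH regeneration and a 10 min compound preincubation. Luminescence values were scaled to 57uM ketoconazole as complete inhibition.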

Lysosomal acid glucosylceramidase (Homo sapiens), sequence (P04062 whole entry, looked up): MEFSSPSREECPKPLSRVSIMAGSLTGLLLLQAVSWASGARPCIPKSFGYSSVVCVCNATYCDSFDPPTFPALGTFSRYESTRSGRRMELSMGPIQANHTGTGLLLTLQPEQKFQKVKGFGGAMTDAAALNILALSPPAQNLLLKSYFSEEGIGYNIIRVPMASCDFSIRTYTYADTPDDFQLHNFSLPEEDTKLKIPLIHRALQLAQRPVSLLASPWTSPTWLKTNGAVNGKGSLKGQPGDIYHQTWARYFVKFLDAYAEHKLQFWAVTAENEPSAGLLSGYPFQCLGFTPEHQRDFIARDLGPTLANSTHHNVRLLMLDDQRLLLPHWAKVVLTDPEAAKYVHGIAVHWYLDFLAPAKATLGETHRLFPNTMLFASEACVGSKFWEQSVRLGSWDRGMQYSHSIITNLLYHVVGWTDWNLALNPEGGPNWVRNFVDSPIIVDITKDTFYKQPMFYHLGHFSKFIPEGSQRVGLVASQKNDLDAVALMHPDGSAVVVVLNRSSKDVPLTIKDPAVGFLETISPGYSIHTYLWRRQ
Glucocorticoid receptor (Homo sapiens), sequence (P04150 whole entry, looked up): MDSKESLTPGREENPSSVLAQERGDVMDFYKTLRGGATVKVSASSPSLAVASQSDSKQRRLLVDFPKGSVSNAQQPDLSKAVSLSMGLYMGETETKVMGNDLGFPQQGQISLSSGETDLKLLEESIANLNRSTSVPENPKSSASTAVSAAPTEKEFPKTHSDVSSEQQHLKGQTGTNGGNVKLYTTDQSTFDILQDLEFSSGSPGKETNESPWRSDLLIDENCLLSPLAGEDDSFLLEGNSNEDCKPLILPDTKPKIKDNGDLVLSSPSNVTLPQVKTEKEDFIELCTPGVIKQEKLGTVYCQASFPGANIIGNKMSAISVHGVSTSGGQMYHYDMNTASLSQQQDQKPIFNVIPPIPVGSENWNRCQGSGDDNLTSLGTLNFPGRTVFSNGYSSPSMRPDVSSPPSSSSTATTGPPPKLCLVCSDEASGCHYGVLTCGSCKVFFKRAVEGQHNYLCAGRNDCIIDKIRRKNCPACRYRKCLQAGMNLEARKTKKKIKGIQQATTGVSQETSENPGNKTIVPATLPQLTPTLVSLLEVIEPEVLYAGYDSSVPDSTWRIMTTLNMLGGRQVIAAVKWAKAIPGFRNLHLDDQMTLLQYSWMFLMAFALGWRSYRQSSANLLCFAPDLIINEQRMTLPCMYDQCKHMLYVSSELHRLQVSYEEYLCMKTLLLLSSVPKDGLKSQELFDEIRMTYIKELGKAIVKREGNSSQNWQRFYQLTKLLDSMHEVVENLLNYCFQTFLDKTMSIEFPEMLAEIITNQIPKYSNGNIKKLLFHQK
3',5'-cyclic-AMP phosphodiesterase 4B (Homo sapiens), sequence (Q07343 whole entry, looked up): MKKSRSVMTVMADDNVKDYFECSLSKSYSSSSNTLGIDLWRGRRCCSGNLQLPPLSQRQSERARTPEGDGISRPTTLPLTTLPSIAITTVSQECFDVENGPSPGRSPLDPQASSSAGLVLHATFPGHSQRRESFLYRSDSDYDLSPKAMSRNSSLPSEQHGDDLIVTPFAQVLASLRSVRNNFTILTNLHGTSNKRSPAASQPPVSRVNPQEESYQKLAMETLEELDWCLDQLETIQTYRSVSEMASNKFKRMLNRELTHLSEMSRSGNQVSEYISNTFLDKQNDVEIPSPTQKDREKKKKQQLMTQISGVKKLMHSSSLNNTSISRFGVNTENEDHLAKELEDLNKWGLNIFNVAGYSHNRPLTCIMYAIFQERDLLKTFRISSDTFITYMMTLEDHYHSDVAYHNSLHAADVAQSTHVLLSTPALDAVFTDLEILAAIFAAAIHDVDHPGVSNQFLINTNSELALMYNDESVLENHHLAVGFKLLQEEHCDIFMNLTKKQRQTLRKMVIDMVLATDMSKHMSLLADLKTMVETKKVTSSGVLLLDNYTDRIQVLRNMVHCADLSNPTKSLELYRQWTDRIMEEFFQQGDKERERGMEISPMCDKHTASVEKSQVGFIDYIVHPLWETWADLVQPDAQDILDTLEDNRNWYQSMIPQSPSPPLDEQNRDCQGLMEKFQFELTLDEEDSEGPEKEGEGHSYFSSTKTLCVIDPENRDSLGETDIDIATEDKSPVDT
Ubiquitin carboxyl-terminal hydrolase 1 (Homo sapiens), sequence (O94782 whole entry, looked up): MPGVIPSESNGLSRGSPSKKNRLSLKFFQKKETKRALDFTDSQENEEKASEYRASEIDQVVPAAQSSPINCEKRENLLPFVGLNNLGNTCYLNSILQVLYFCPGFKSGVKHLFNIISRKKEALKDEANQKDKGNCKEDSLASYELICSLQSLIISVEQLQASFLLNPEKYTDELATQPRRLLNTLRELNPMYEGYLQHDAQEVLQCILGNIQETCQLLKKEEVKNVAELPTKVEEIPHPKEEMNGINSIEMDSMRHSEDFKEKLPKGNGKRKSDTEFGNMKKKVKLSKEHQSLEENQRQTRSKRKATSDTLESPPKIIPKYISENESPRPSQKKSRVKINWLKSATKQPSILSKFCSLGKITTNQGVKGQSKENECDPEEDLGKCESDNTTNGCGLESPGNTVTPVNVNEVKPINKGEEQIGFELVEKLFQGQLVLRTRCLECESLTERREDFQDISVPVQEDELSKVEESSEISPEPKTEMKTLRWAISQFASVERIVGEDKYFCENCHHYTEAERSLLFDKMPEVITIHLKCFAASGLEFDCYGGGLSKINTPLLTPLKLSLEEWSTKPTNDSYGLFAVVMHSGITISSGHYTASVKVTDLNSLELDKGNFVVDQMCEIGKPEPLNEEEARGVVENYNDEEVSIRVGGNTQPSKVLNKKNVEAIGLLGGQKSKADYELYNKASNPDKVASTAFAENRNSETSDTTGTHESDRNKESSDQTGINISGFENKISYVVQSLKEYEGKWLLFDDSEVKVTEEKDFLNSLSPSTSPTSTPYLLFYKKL
Dual specificity protein kinase CLK4 (Homo sapiens), sequence (Q9HAZ1 whole entry, looked up): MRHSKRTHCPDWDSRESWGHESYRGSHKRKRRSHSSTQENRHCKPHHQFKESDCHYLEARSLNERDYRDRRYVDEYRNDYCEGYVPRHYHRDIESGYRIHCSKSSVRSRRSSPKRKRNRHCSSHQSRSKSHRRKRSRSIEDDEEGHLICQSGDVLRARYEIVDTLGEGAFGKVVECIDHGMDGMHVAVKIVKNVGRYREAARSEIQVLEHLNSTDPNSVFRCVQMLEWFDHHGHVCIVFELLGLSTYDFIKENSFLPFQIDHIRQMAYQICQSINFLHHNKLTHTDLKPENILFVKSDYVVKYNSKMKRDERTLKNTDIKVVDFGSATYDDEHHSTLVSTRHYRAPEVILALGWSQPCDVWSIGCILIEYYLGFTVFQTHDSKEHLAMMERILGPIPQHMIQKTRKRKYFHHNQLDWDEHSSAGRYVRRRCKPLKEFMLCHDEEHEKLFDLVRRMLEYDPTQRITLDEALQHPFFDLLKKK
Cytochrome P450 3A4 (Homo sapiens), sequence (P08684 whole entry, looked up): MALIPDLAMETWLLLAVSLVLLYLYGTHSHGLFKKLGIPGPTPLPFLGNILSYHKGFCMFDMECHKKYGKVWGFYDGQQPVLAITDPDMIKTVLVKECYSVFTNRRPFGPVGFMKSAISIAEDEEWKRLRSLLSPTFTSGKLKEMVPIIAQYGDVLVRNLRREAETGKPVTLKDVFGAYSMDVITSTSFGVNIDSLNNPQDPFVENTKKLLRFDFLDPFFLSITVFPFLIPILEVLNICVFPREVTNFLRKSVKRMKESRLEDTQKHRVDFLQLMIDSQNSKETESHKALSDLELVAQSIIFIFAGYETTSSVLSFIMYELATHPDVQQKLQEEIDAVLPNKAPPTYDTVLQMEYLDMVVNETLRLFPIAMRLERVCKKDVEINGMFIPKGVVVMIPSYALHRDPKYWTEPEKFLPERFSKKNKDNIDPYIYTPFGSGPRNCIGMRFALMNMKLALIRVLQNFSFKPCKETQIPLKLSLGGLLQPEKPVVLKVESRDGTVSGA
Cytochrome P450 1A2 (Homo sapiens), sequence (P05177 whole entry, looked up): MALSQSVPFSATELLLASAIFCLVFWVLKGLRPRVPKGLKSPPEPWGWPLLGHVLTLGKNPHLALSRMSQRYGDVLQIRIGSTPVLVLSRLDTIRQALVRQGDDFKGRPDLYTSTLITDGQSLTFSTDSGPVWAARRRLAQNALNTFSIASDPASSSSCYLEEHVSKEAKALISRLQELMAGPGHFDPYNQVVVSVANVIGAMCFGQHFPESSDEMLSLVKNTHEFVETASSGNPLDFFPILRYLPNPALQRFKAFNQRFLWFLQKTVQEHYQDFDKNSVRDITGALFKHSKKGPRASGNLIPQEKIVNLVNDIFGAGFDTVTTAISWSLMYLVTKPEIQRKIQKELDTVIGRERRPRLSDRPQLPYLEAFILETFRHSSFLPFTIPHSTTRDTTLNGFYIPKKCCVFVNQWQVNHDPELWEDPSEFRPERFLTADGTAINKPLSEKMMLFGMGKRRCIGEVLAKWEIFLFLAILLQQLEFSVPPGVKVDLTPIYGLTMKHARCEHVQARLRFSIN
Cytochrome P450 2C19 (Homo sapiens), sequence (P33261 whole entry, looked up): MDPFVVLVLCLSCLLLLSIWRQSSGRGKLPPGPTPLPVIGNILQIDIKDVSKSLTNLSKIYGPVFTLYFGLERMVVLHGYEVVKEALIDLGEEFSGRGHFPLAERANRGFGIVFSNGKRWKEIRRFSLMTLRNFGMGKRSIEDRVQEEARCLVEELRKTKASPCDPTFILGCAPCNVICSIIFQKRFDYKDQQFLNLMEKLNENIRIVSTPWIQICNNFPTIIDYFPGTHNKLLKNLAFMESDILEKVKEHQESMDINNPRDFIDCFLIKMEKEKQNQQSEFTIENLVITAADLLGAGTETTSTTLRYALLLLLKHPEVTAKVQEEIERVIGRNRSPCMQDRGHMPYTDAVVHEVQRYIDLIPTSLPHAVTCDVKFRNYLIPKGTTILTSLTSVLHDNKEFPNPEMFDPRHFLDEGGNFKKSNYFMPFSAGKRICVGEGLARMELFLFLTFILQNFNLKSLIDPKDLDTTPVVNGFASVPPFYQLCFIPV

For `COc1ccc(CNc2ncncc2-c2c(C)noc2C)c(OC)c1`, the Potency was above 11.4 µM in [1]; 25.1 µM (active) in experiment [3]; above 46 µM in experiment [6]; above 46 µM in experiment [7]; 1.26 µM (active) in experiment [10]. The activity change, negative = inhibition in [2] is -10.6%; in experiment [4], 9.48%. Besides, the activity, negative = inhibition in experiment [5] is 2.92%. Moreover, the Potency entry in [8], in experiment [9], in experiment [11], in experiment [12], in experiment [13] and in experiment [14] was “inactive” each time. Further, in experiment [15], the Potency entry is “inactive”. Further, the result in [16] was inactive.

Take `CC(=O)NCCNc1ncncc1-c1ccccc1CN(C)C`: the Potency in experiment [1] is above 11.4 µM; in experiment [3] it was 25.1 µM (active); in [6] it was above 46 µM; in experiment [7], above 46 µM. For the same compound, the activity change, negative = inhibition in [2] was 1.84%; in experiment [4] it was -2.17%. For the same compound, the activity, negative = inhibition in [5] is 0.764%. In addition, the Potency result in [8], in experiment [9], in [11], in [12], in [13] and in [14] was “inactive” throughout. For the same compound, in [15], the Potency entry is “inactive”. Further, the result in experiment [16] was inactive.

On to `c1nc(NC2CC2)c2cc(-c3ccoc3)ccc2n1`, for which the Potency in experiment [1] is above 11.4 µM; in experiment [3], 0.794 µM (active); in experiment [6], above 46 µM; in experiment [7] it was above 46 µM; in experiment [12], 0.794 µM (active); in [13], 0.708 µM (active). Also, the Potency in [14] is 0.178 µM (active). Moreover, the activity change, negative = inhibition is -18% in experiment [2] and 6.95% in experiment [4]. In addition, the activity, negative = inhibition in experiment [5] is -16.7%. The Potency result in experiment [8], in [11] and in [15] was “inactive” in each case. In [16], the outcome was inactive.

Consider `N#Cc1cccc(-c2cncnc2NCc2ccccc2)c1`, for which the Potency in experiment [1] was above 11.4 µM; in experiment [3] it was 5.01 µM (active); in [6], above 46 µM; in [7], above 46 µM; in experiment [17], 7.94 µM (active). The activity change, negative = inhibition is 1.22% in experiment [2] and 2.64% in [4]. In addition, in experiment [5], the activity, negative = inhibition was -1.62%. Moreover, the Potency result in experiment [8], in experiment [9], in experiment [11], in experiment [12], in experiment [13] and in experiment [14] was “inactive” each time. The Potency entry in experiment [15] was “inactive”. Besides, the result in experiment [16] was inactive.

On to `COc1ncc2nc(C)c(=O)n(-c3ccccc3)c2n1`, for which the Potency in [1] is above 11.4 µM; in experiment [3], 5.01 µM (active); in [6], above 9.22 µM; in experiment [7], above 46 µM. Besides, the activity change, negative = inhibition in experiment [2] is -2.25%; in experiment [4], 2.66%. Further, the activity, negative = inhibition in experiment [5] was -8.97%. In addition, the Potency entry in experiment [8], in experiment [9], in experiment [11], in experiment [12], in experiment [13] and in experiment [14] was “inactive” each time. For the same compound, in experiment [15], the Potency result is “inactive”. Moreover, the result in [16] was inactive.

Consider `COc1ccccc1CCn1c(=O)c(-c2cccc(Cl)c2)nc2cncnc21`, for which the Potency in experiment [1] is above 11.4 µM; in experiment [3] it was 0.316 µM (active); in experiment [6] it was above 9.22 µM; in experiment [7], above 46 µM; in [10], 6.31 µM (active). The activity change, negative = inhibition in [2] was -3.94%; in experiment [4] it was -27.9%. Besides, in [5], the activity, negative = inhibition was -13%. Besides, the Potency entry in [8], in experiment [11], in experiment [12], in experiment [13], in experiment [14] and in [15] was “inactive” in each case. In experiment [16], the result was inactive.
